Data reported in the supplement of paper PMC11732987, “Enantioselective OTUD7B fragment discovery through chemoproteomics screening and high-throughput optimisation” (Communications Chemistry, 2025).

Assays:
Assay in all cases: log2 ratio of Biotin-Ahx-Ub-VS probe labelling (fragment/DMSO); higher = less target engagement (more negative = stronger competition), active = hit call of the paper (q ≤ 0.05, log2 ratio ≤ -1)
Conditions in all cases: compound concentration: 200 uM; treatment time: 3 h
[1] = target: T1, USP19 (UniProt O94966)
T1 sequence (whole entry): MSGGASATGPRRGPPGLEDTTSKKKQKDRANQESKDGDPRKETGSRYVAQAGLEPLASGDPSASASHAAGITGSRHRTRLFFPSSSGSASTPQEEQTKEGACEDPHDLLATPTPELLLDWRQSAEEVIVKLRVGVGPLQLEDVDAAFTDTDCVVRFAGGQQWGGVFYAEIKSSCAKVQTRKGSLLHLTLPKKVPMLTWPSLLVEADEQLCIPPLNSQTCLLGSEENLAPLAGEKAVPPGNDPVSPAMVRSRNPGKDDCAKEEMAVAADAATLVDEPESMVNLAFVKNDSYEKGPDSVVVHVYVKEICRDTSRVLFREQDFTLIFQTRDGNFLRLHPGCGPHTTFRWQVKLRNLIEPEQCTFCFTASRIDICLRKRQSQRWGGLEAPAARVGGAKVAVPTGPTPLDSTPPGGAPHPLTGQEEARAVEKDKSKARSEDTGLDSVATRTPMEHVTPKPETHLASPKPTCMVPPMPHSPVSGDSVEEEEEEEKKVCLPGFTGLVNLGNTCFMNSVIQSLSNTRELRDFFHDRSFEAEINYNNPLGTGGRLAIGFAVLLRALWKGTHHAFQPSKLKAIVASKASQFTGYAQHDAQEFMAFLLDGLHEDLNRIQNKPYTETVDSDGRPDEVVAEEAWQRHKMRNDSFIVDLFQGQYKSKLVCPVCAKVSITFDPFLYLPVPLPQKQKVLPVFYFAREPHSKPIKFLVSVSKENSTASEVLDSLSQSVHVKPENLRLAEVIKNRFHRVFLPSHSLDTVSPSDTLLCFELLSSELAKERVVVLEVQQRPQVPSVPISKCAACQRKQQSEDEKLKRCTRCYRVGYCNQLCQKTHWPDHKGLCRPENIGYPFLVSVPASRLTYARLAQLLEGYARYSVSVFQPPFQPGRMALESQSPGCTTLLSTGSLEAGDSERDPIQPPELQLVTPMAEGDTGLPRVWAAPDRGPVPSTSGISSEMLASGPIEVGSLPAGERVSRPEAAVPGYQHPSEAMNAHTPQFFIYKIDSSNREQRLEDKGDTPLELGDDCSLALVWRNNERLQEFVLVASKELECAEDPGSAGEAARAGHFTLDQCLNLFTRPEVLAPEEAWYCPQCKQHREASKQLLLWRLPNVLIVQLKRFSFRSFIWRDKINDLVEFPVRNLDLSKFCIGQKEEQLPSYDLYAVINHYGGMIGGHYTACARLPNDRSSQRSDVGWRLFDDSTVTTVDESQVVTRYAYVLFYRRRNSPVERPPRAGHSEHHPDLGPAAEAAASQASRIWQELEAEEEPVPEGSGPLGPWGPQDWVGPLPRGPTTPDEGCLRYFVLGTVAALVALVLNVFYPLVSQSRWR
How it was run: (§1)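 Fragment (200 µM) or vehicle was incubated for 3 h with triplicate HEK293T lysate samples of 495 µg, which were then treated with Biotin-Ahx-Ub-VS at 0.5 µM final for 1 h. Labelled DUBs were enriched on NeutrAvidin, digested with LysC and trypsin, and analysed by diaPASEF LC-MS/MS. Values are average log2 fragment/vehicle ratios from an unpaired t-test on global-median-normalised Spectronaut label-free quantities, using proteins with ≥2 unique peptides.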

[2] = target: T2, USP22 (UniProt Q9UPT9)
T2 sequence (whole entry): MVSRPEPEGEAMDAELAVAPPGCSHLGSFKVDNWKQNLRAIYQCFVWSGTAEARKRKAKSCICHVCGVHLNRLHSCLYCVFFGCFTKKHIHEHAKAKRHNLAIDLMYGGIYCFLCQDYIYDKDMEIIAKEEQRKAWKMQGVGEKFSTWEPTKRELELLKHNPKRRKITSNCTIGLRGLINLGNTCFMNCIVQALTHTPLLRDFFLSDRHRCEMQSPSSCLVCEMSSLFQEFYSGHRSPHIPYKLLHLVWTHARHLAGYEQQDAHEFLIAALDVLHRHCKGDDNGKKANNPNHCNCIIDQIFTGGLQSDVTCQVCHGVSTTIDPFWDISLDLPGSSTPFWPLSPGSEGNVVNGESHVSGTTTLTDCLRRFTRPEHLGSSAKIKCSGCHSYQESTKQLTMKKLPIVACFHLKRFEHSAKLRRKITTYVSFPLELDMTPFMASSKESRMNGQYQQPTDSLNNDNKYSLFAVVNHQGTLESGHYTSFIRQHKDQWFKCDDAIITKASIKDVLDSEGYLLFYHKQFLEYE
How it was run: as §1

[3] = target: USP24 (UniProt Q9UPU5)
How it was run: as §1

[4] = target: T3, USP25 (UniProt Q9UHP3)
T3 sequence (whole entry): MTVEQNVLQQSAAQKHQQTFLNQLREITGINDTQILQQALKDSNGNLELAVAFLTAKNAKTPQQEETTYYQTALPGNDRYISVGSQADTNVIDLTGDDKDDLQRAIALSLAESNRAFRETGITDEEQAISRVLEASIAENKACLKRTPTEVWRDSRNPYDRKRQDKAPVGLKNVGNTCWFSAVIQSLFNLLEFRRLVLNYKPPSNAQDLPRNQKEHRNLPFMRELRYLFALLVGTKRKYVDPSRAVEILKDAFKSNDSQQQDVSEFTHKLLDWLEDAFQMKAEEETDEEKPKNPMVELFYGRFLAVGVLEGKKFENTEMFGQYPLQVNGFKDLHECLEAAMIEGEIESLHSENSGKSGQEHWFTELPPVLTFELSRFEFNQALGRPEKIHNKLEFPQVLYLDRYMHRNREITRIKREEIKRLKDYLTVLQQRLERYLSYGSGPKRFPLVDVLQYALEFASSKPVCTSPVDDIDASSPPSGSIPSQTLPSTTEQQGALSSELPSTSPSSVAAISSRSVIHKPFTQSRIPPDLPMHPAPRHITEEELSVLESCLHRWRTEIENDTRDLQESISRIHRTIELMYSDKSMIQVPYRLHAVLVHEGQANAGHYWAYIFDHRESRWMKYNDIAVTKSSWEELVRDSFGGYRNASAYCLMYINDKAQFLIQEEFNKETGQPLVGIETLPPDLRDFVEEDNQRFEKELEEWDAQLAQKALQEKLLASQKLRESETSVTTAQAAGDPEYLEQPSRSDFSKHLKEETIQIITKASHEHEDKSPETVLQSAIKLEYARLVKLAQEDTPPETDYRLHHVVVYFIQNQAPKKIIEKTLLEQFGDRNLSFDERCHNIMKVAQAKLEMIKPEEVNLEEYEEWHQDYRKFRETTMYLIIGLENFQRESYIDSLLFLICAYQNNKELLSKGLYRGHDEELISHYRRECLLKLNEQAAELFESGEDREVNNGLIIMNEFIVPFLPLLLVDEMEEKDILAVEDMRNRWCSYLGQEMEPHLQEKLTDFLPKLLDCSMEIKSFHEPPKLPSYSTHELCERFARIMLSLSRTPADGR
How it was run: as §1

[5] = target: T4, USP28 (UniProt Q96RU2)
T4 sequence (whole entry): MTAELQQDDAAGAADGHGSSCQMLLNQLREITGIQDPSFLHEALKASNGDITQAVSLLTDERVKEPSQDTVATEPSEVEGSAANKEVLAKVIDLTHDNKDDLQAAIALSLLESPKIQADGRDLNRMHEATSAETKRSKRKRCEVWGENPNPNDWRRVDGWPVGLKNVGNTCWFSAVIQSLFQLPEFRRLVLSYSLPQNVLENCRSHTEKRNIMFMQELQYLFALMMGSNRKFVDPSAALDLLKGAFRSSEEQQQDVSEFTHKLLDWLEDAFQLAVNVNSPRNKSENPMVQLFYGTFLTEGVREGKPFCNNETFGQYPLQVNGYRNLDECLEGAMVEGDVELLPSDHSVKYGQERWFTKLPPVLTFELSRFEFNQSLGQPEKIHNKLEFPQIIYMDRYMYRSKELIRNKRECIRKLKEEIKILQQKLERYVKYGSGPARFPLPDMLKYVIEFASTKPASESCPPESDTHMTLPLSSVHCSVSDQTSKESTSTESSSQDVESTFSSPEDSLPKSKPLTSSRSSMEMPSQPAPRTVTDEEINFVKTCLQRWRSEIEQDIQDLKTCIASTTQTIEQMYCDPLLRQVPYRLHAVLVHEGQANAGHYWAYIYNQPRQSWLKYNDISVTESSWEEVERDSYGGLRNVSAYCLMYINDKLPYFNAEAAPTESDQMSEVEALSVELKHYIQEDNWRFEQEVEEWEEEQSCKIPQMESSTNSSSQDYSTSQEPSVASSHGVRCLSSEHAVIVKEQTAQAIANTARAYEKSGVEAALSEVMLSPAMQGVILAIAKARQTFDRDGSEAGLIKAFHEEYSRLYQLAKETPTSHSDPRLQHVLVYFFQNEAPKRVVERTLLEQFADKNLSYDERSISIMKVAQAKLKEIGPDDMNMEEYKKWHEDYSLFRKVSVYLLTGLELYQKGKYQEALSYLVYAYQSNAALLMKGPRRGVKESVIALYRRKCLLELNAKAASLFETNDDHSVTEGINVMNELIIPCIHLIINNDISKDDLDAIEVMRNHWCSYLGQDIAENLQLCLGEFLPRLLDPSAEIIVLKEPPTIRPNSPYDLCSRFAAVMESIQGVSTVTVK
How it was run: as §1

Measured: log2 ratio of Biotin-Ahx-Ub-VS probe labelling

USP24, sequence (Q9UPU5 whole entry): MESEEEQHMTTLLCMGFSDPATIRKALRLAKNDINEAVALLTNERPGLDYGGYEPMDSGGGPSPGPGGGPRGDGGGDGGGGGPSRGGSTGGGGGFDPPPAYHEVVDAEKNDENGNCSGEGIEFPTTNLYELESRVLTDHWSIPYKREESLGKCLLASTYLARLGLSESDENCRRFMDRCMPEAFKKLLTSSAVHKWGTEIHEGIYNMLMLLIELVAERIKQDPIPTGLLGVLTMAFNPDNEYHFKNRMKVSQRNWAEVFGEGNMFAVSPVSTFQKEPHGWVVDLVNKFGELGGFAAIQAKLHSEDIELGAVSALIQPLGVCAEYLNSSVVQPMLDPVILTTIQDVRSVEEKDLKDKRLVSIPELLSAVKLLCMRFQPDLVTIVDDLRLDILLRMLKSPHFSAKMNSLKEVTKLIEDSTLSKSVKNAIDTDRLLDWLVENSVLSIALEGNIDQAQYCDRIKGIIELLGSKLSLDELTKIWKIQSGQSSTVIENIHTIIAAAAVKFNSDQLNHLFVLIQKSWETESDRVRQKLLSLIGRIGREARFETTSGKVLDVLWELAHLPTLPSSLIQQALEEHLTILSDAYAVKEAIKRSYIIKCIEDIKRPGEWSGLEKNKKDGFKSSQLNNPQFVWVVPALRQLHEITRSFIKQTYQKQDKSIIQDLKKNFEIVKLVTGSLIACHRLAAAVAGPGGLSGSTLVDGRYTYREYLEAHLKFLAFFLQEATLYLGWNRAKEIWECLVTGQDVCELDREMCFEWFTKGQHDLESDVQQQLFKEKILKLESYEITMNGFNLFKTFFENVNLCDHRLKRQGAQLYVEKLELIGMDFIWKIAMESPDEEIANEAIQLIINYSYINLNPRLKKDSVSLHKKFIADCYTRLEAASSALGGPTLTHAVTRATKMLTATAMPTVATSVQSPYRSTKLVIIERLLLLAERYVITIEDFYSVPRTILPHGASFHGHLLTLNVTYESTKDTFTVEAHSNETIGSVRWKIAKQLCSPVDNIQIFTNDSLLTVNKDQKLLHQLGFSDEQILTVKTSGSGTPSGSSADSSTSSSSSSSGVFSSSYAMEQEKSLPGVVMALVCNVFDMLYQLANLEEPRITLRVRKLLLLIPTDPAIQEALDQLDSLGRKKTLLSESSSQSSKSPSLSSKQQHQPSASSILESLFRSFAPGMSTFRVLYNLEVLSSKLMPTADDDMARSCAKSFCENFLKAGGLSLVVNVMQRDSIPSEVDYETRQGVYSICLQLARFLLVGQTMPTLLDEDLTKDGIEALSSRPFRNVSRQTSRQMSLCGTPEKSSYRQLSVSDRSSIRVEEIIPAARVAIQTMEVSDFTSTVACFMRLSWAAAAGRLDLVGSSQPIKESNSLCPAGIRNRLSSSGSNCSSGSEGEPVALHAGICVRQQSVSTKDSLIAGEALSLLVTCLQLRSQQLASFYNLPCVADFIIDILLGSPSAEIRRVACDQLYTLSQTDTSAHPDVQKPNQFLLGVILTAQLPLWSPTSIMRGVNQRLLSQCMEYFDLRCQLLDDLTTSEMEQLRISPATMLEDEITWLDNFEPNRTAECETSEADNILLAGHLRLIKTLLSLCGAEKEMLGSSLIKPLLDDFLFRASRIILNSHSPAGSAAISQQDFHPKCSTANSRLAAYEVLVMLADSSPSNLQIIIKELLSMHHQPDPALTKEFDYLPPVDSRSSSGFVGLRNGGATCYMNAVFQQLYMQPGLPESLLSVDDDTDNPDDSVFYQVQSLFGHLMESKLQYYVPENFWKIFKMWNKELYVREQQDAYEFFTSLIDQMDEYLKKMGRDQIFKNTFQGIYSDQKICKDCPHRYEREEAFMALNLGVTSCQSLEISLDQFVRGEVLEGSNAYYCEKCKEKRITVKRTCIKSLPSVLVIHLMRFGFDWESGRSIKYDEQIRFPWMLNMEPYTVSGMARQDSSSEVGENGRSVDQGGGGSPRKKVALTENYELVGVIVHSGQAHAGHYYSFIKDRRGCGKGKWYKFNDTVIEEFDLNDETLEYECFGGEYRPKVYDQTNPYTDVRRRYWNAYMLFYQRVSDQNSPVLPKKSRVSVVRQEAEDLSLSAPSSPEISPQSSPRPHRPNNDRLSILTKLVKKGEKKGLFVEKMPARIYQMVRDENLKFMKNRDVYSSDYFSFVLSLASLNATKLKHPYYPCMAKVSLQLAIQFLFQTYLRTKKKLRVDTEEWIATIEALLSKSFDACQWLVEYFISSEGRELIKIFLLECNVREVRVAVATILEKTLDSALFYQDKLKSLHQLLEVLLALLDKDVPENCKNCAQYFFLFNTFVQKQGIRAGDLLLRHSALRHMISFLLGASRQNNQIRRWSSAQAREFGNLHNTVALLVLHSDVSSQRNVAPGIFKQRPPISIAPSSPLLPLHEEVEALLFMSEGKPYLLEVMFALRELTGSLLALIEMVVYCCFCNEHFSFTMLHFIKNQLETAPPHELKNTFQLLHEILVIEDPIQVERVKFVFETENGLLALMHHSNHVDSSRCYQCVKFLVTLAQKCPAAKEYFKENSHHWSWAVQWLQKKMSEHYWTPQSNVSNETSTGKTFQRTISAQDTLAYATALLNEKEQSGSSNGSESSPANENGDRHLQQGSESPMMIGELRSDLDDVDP

Cc1noc(C)c1CNC(=O)CCl
inactive: [1] -0.666 | [2] -0.912 | [3] -0.8 | [4] -0.554 | [5] -0.971
